Measured values as given in PubChem BioAssay (EPA / NIEHS).
Inconclusive results are not listed. Active and inactive are the calls of the source. Rule for the calls: active = hit-call score of the fitted dose curve at least 0.9, where 1 is the maximum; inconclusive = response in the unintended direction; inactive = score below 0.9.

Tests used:
[1] = molecular target: rat Serotonin, 5-Hydroxytryptamine Receptor (5HT), Non-Selective Binding, Htr1a (gene 24473) (UniProt P19327); assay: NVS_GPCR_r5HT_NonSelective: NovaScreen (NVS) G Protein-Coupled Receptor Assay for rat Serotonin, 5-Hydroxytryptamine Receptor (5HT), Non-Selective Binding (AID 2283295)
Sequence of rat Serotonin, 5-Hydroxytryptamine Receptor (5HT), Non-Selective Binding, Htr1a (gene 24473) (P19327 whole entry, looked up): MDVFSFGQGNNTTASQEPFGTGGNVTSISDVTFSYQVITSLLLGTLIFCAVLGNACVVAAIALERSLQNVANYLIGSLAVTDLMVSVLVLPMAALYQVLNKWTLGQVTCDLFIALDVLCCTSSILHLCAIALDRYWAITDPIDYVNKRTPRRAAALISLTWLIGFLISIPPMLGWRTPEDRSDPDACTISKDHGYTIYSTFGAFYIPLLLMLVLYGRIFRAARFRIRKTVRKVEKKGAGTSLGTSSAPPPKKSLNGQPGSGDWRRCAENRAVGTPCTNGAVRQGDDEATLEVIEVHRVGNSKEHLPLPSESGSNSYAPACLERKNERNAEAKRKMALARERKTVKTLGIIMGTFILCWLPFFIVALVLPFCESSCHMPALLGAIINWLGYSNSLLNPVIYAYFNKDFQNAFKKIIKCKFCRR
Summary of the method: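 Radioligand displacement on rat cortical membranes, 1 h incubation, filter-based scintillation counting. Primary duplicates at 25 uM, actives retested in concentration series; loss of signal fitted against DMSO as baseline.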

[2] = molecular target: rat Adrenergic, Alpha 1A Receptor (Adra1A), Adra1a (gene 29412) (UniProt P43140); assay: NVS_GPCR_rAdra1A: NovaScreen (NVS) G Protein-Coupled Receptor Assay for rat Adrenergic, Alpha 1A Receptor (Adra1A) (AID 2283296)
Sequence of rat Adrenergic, Alpha 1A Receptor (Adra1A), Adra1a (gene 29412) (P43140 whole entry, looked up): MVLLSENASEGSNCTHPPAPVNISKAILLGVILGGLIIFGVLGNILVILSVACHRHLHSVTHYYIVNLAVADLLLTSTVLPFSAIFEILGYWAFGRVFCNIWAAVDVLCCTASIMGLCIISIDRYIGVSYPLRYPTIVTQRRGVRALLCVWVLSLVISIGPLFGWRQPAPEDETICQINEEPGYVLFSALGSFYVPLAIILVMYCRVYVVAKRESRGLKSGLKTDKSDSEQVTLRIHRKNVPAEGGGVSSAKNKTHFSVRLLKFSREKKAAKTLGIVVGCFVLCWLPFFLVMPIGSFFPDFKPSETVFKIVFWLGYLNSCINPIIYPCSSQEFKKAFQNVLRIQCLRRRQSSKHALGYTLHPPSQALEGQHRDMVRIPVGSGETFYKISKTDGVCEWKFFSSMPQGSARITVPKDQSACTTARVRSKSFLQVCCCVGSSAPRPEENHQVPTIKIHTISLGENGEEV
Summary of the method: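 Rat cortical membranes pretreated with chlorethyl clonidine; competitive radioligand displacement, 1 h. Filter-based scintillation counting. Primary screen in duplicate at 25 uM, actives followed in concentration series.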

[3] = molecular target: rat Neurokinin-1 Receptor (NK1), Tacr1 (gene 24807) (UniProt P14600); assay: NVS_GPCR_rNK1: NovaScreen (NVS) G Protein-Coupled Receptor Assay for rat Neurokinin-1 Receptor (NK1) (AID 2283309)
Sequence of rat Neurokinin-1 Receptor (NK1), Tacr1 (gene 24807) (P14600 whole entry, looked up): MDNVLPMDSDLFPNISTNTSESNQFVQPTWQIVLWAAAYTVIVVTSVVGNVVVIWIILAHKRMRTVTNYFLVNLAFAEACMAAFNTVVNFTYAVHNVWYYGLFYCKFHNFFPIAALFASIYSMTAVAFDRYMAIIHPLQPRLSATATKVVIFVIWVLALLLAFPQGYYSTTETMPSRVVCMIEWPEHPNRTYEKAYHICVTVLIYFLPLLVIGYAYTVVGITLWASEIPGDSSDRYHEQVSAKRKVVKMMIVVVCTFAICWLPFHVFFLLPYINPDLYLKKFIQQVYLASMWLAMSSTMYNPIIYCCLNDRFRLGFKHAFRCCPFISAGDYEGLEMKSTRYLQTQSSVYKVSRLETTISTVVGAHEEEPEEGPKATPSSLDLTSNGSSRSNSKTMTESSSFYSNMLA
Summary of the method: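 Rat submaxillary gland membranes; radioligand displacement read by filter-based scintillation counting after 1 h. Primary screen in duplicate at 25 uM; actives retested in concentration series; loss of binding fitted versus DMSO.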

[4] = molecular target: rat Opioid Receptor, Non-selective Sodium (Na+) Binding, Oprm1 (gene 25601) (UniProt P33535); assay: NVS_GPCR_rOpiate_NonSelectiveNa: NovaScreen (NVS) G Protein-Coupled Receptor Assay for rat Opioid Receptor, Non-selective Sodium (Na+) Binding (AID 2283311)
Sequence of rat Opioid Receptor, Non-selective Sodium (Na+) Binding, Oprm1 (gene 25601) (P33535 whole entry, looked up): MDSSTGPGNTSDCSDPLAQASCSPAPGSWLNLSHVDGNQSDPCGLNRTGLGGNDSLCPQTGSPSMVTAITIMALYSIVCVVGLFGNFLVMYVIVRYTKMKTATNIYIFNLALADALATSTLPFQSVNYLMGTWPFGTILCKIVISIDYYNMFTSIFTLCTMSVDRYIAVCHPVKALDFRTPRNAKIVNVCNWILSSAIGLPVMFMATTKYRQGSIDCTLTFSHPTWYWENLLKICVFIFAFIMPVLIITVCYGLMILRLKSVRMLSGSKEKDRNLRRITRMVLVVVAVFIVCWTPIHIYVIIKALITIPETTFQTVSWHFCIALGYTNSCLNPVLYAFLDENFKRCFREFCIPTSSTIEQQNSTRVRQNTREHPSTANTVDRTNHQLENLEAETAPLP
Summary of the method: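 Rat forebrain membranes, radioligand displacement with filter scintillation counting, 1.5 h incubation. Screened in duplicate at 25 µM; hits then run in concentration-response up to 50 µM; loss of binding fitted versus DMSO.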

[5] = molecular target: rat Adrenergic Receptor, Beta (Adrb), Non-selective Binding, Adrb1 (gene 24925) (UniProt P18090); assay: NVS_GPCR_rAdrb_NonSelective: NovaScreen (NVS) G Protein-Coupled Receptor Assay for rat Adrenergic Receptor, Beta (Adrb), Non-selective Binding (AID 2283298)
Sequence of rat Adrenergic Receptor, Beta (Adrb), Non-selective Binding, Adrb1 (gene 24925) (P18090 whole entry, looked up): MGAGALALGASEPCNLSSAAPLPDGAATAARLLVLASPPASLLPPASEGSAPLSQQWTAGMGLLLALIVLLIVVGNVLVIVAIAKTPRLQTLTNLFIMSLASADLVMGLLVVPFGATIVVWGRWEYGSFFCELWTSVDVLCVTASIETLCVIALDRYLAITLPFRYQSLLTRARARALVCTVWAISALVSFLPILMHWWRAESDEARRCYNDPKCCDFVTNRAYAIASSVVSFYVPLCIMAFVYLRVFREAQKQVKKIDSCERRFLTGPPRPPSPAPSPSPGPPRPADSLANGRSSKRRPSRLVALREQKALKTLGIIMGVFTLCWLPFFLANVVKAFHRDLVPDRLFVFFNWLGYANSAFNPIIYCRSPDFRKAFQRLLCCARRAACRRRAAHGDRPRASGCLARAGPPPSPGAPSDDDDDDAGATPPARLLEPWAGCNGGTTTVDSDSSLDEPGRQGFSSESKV
Summary of the method: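 Non-selective beta-adrenergic radioligand binding in rat cortical membranes, 1 h incubation, filter-based scintillation read-out. Primary screen 25 uM in duplicate; hits retested in concentration-response up to 50 uM, DMSO baseline.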

[6] = molecular target: rat Somatostatin Receptor (SST), Sstr1 (gene 25033) (UniProt P28646); assay: NVS_GPCR_rSST: NovaScreen (NVS) G Protein-Coupled Receptor Assay for rat Somatostatin Receptor (SST) (AID 2283314)
Sequence of rat Somatostatin Receptor (SST), Sstr1 (gene 25033) (P28646 whole entry, looked up): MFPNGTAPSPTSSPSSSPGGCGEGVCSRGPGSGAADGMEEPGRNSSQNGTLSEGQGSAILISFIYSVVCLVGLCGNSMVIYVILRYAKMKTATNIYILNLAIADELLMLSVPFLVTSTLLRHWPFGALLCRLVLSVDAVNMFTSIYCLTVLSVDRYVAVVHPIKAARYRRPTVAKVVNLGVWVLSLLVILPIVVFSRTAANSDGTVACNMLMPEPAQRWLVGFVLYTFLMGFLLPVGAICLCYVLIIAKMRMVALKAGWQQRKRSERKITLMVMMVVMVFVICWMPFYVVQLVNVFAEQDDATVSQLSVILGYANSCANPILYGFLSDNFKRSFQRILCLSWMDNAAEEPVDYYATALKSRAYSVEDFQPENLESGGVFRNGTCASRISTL
Experimental: NVS_GPCR_rSST is a biochemical, single-readout assay that uses extracted gene-proteins from Rat forebrain membranes in a tissue-based cell-free assay. Measurements were taken 1 hour after chemical dosing in a 96-well plate.NVS_GPCR_rSST is one of one assay component(s) measured or calculated from the NVS_GPCR_rSST assay. It is designed to make measurements of radioligand binding, a form of binding reporter, as detected with scintillation counting signals by Filter-based radiodetection technology.Data from the assay component NVS_GPCR_rSST was analyzed into 1 assay endpoint. This assay endpoint, NVS_GPCR_rSST, was analyzed in the positive analysis fitting direction relative to DMSO as the negative control and baseline of activity. […] Furthermore, this assay endpoint can be referred to as a primary readout, because the performed assay has only produced 1 assay endpoint. […]
Binding assays used specific radioligands (tritiated, iodinated) with non-radioactive competitive displacement ligands in agonist or antagonist protocols (as indicated) and various reference compounds and inhibitors to titrate specific binding to receptors and transporters. Most enzyme assays (CYPs, kinases, phosphatases, proteases, HDACs) used recombinant protein and specific substrates (fluorescence mostly, some colorimetric and radioactive) and inhibitors, followed by a biochemical separation of substrate and product. […]

N=C(N)c1ccc(OCCCCCOc2ccc(C(=N)N)cc2)cc1
AC50 [1]: 14 µM (active)
AC50 [2]: 1.32 µM (active)
outcome [3]: inactive
AC50 [4]: 18.4 µM (active)

CN(C)CCOC(c1ccccc1)c1ccccc1
AC50 [1]: 7.06 µM (active)
outcome [4]: inactive

O=C(CCCN1CCC(O)(c2ccc(Cl)cc2)CC1)c1ccc(F)cc1
AC50 [5]: 18.2 µM (active)

CN(Cc1cnc2nc(N)nc(N)c2n1)c1ccc(C(=O)N[C@@H](CCC(=O)O)C(=O)O)cc1
AC50 [6]: 3.06 µM (active)
